Bioassay records as filed in PubChem.
Many of the other results were omitted from the sample, so hits are more common in it than they were.
Pf Dd2 growth: inhibitors of Plasmodium falciparum Dd2 growth. P. falciparum Dd2 growth, SYBR Green, 72 h. Potency, µM (top dose mostly 28.9 µM), actives largely listed as inhibitors. 4.3% of 120,000 active. AID 1347417; active = well fitted inhibition curve with a large enough effect; also: nearly all actives have a fitted effect of over 65% in size
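Readout: SYBR Green fluorescence, 485 nm excitation, 535 nm emission, after ~16 h lysis at 37C. Before that, Dd2-infected red cells (2.5% hematocrit) grew 72 h with compound, 29 uM top final concentration.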
Numbers stand for hits; . = inactive; [ ] = another dose, or the depositor's remark.

SMILES | Pf Dd2 growth
Cc1ccc2nc(CO[C@H]3CN(Cc4ccccn4)C[C@H]3F)[nH]c2c1 | .
Cc1ccc(C)c(S(=O)(=O)c2cn(C)c3cc(N4CCCCC4C)c(F)cc3c2=O)c1 (stereo not drawn) | 11µM
Cc1ccc(C(=O)N2CCc3nnc([C@@H]4C[C@@H](O)CN4C(C)C)n3CC2)cn1 | .
O=C(NC1CCCN(c2cc(-c3ccc(F)cc3)[nH]n2)C1)C1CCCC1 (stereo not drawn) | .
COc1cccc(OCc2nc(C(=O)N(C)Cc3cnc4ccccn34)co2)c1 | .
CNC(=O)[C@@H](Cc1ccccc1)N1CCC[C@H]1C(=O)NC(C)(C)C | .
CCCNc1cc(N2CCC(CCC(=O)O)CC2)ncn1 | .
CC1=C[C@@H](CNC(=O)NC(C)C)[C@H](C(C)C)C[C@H]1CC(=O)NCc1ccccn1 | .
CC(C)NC(=O)NCc1nnc2n1C(C(=O)NCc1ccc(F)cc1)CC2 (stereo not drawn) | .
CCCCCNC(=O)CCN(CC)C(=O)c1cc(C)oc1C | .
Cc1ccc(Cn2nnc(C(=O)Nc3ccc(F)c(F)c3)c2N)cc1 | 0.89µM
CC(C)(C)C(=O)NCCc1noc(C2CC2)n1 | .
Cc1nn2c(c1-c1ccccc1Oc1ccccc1)N(CC1CCOCC1)CCC2 | 7.9µM
CCc1ccc2oc(C(=O)NCC(c3ccc(OC)cc3)N3CCCCC3)c(C)c2c1 (stereo not drawn) | 10µM
CC(C)(C)OC(=O)N1CCC(c2c(C(=O)N3CCN(C(=O)c4ccco4)CC3)cnn2-c2ccccc2Cl)CC1 | 11µM
COc1ccc(S(=O)(=O)N2CCC3(CC2)CC(OCC2CC2)CCO3)cc1 (stereo not drawn) | 3.5µM
Cc1noc(-c2cn(C3CCN(C(=O)c4cccc(Br)c4)CC3)nn2)n1 | .
COc1ccccc1N1CCN(C(=O)CSc2nc3ccccc3nc2Cc2ccc(C)cc2)CC1 | .
CCCn1cc(-c2ccncc2)cc1C(=O)NCc1ccc(C)o1 | .
COc1ccc(C(=O)N2CC3CC(C2)[C@H]2CCCC(=O)N2C3)cn1 (stereo partly drawn) | .
CCc1ccc2oc(-c3cc(NC(=O)c4cccs4)ccc3Cl)nc2c1 | .
O=C(CCC1CCCC1)NC1CCc2nn(CC3CC3)c(=O)n2CC1 (stereo not drawn) | .
Cc1cc(C(=O)N2CC(F)(F)C[C@H]2c2nc(C3CC3)no2)on1 | .
O=C(c1ccc(Cl)cc1)N1CCC(N2CCNC2=O)CC1 | .
O=C(c1ccc2c(c1)N(Cc1c(F)cccc1Cl)C(=O)c1ccccc1S2)N1CCC2(CC1)OCCO2 | 10µM
SMILES | Pf Dd2 growth
COCC(=O)NC[C@H]1O[C@H](Cc2cc(-c3ccccn3)on2)CC[C@@H]1O | .
CCc1nc(-c2c3n(c(=O)n(Cc4ccc(OC)cc4)c2=O)CCCC3)no1 | .
CN(Cc1ccccc1-n1cccn1)C(=O)C1CC(=O)N(C2CCCC2)C1 (stereo not drawn) | .
CC(=O)N1CCCc2ccc(NS(=O)(=O)c3cccc(Cl)c3)cc21 | .
Cc1ccc(CCNC(=O)C2CC(=O)N(CCc3ccccc3)C2)cc1 (stereo not drawn) | .
Cc1ccc(CN2CCCCCCN(C)C(=O)[C@@H]3CCC[C@@H]32)s1 | 6.3µM
O=C(O)CC1COCCN1C(=O)Cn1cnnn1 (stereo not drawn) | .
COc1cccc(OCc2nc3ccccc3n2CCOc2ccccc2)c1 | .
Cc1ccc(C)c(Nc2nn3c(=O)c4ccc(C(=O)NC5CCCCC5)cc4nc3s2)c1 | .
COc1cc(-c2cc3c(nc2-c2ccccc2)nc(C(=O)NCCN(C)C)n3C)ccn1 | .
CC1=C(C(=O)OC(C)(C)C)C(c2ccccc2)N2C(CC(=O)N3CCCC3)=CSC2=N1 (stereo not drawn) | .
CCN(C(=O)Cn1cc(C(=O)c2ccc(F)cc2)c(=O)c2ccc(C)nc21)c1cccc(C)c1 | 8.9µM
COCCn1c(=O)c2c(n1Cc1ccccc1)CN(Cc1cccnc1OC)CC2 | .
CN1CC(=O)N(C2CCC2)Cc2c(NC3CCCCC3)ncnc21 | .
CC(C)c1nc2c(c(-c3ccc(O)cc3)n1)CN(C(=O)c1ccc(C(F)(F)F)cc1)CC2 | .
O=C(NC1CCCCC1)c1ccc(Cn2c(SCc3ccccc3F)nc3cccnc32)cc1 | .
CCN(CC)C(=O)c1ccc(Nc2nnc(-c3ccc(C)c(S(=O)(=O)NC)c3)c3ccccc23)cc1 | 3.16µM
Cc1ccc(CN2C(=O)[C@@H]3C[C@@H](O)CN3C3(CN(CC4CC4)C3)C2=O)o1 | .
COc1ccc(-c2cc(N3CCCC(NC(=O)c4ccc(F)c(Cl)c4)C3)n[nH]2)cc1 (stereo not drawn) | .
COc1ccc(CN2C(=O)[C@@H]3C[C@@H](O)CN3C3(CN(Cc4cccc(OC)c4)C3)C2=O)cc1 | .
Cc1ccc(C)c(N2CCN(c3nc4ccccc4c(=O)n3-c3ccccc3)CC2)c1 | .
COc1ccc(CN2CC3(CCN(C(=O)Nc4cccc(C)c4)CC3)C2=O)cc1 | .
CC1(CNC(=O)C2COc3ccccc3O2)CCOCC1 (stereo not drawn) | .
CN(C)c1cc(N2CCCC(NC(=O)Cc3ccsc3)C2)ncn1 (stereo not drawn) | .[5.79 µM]
